Measurements taken from PubChem BioAssay (Tox21).
Records with an inconclusive call do not appear. Unmarked numbers belong to inactive results. Unless noted, calls come from the whole dose curve.

Target: Peroxisome proliferator-activated receptor delta (Homo sapiens) (UniProt Q03181)
Test: qHTS assay to identify small molecule agonists of the peroxisome proliferator-activated receptor delta (PPARd) signaling pathway (AID 743212);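 note: HEK293H cells with PPARd UAS beta-lactamase reporter GeneBLAzer system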
Details: HEK293H PPARd-UAS-bla, beta-lactamase FRET ratio, 17 h; series mostly up to 62.6 µM; activation: at the top concentration
Summary of the method: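 Steps: seed PPARd-bla HEK293H cells; incubate 5 h, 37 C, 5% CO2; add compounds in DMSO; incubate, 37 C; add LiveBLAzer B/G FRET substrate; hold 2 h at room temperature; measure fluorescence.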
% is set by controls: 0 for no effect and ±100 for the full control effect.

Peroxisome proliferator-activated receptor delta (Homo sapiens), sequence (Q03181 whole entry, looked up): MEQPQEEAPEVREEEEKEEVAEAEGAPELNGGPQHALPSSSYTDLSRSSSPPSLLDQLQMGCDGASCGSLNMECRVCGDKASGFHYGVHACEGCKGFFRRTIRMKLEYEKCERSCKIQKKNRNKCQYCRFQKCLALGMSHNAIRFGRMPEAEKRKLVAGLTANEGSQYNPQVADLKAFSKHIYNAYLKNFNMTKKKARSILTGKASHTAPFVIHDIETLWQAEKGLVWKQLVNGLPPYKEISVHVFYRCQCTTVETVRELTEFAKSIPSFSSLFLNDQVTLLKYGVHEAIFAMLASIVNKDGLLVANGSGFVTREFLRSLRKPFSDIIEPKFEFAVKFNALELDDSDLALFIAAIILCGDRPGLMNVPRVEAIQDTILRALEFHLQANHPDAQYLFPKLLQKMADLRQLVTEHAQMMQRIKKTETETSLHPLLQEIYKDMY

Structure (SMILES) | activation
CCCCCCCCCCCBr | 4.41%
O=C(O)P(=O)(O)O | -0.621%
CCCCCCCCCCCCCCCC/C=C/C1CC(=O)OC1=O (stereo unspecified) | 2.04%
COC(=O)c1cc(Cl)c(NC(C)=O)cc1OC | 0.332%
CCN(CC)CC(=O)Oc1ccc(NC(C)=O)cc1 | 0.136%
O=P(O)(O)C(O)(Cc1cccnc1)P(=O)(O)O | 1.68%
COC(=O)N/N=C/c1c[n+]([O-])c2ccccc2[n+]1[O-] | 4.08%
CC(=O)SCC(CC(=O)c1ccc(C)cc1)C(=O)O (stereo unspecified) | -1.11%
C/C(=N\O)c1ccc(OCC(=O)N2CCCCC2)cc1 | 7.07%
C=C(C)C(=O)OCCOC1CC2CC1C1C=CCC21 (stereo unspecified) | 4.94% [at 81.1 µM]
O=C(CCBr)N1CCN(C(=O)CCBr)CC1 | 3.65%
CCCCCCCCC1CO1 (stereo unspecified) | 2.89% [at 81.1 µM]
O=C(O)CCC(=O)Nc1ccc(S(=O)(=O)Nc2nccs2)cc1 | 0.858%
C/C=C(\C)C=O | 3.05% [at 81.1 µM]
CCOCCOCCOC(C)=O | -1.08% [at 81.1 µM]
CN1CCN(C(=O)C2CCCCC2)CC1 | 5.96%
CCN(CC)CC | -2.65% [at 81.1 µM]
CCN1CCN(C(=O)N[C@@H](C(=O)N[C@@H]2C(=O)N3[C@@H]2SC(C)(C)[C@H]3C(=O)O)c2ccccc2)C(=O)C1=O | -1.03%
CCCCC(O)/C=C(C)/C=C/C=C/C(=O)N1CCCC1=O (stereo unspecified) | -1.98%

Structure (SMILES) | activation
CCCCCCCCCCCCCCCC(=O)OC | -0.279% [at 29.1 µM]
COC(=O)c1ccc(C(=O)O)cc1 | 1.1%
Cc1cc(C)c(C)c(C)c1 | -0.223%
CC1(C)C(=O)C(C)(C)C1=O | -0.668%
CC(C)(C)OC(=O)c1ccccc1C(=O)O | -0.822%
CC(=O)c1ccc(O)c(C(N)=O)c1 | -2.71%
Cc1ccccc1C#N | 0.792%
O=C(O)Cc1c(Cl)ccc(Cl)c1Cl | 3.51%
C[C@H]1COc2c(C3(N)CC3)c(F)cc3c(=O)c(C(=O)O)cn1c23 | 3.25%
Cc1ccccc1OCC(=O)O | -0.457%
C[C@@H]1CC[C@@]2(OC1)O[C@H]1C[C@H]3[C@@H]4CC[C@H]5C[C@@H](O)CC[C@]5(C)[C@H]4CC(=O)[C@]3(C)[C@H]1[C@@H]2C | 0.168% [at 5.95 µM]
O=C(O)/C=C(\CC(=O)O)C(=O)O | -1.97%
CC(C)C(=O)Nc1cccc(C2CN3CCSC3=N2)c1 (stereo unspecified) | 1.72%
COC(=O)c1ccc(NC(C)=O)cc1OC | 1.93%
CN(C)c1cc(NC(=O)CNC(C)(C)C)c(O)c2c1C[C@H]1C[C@H]3[C@H](N(C)C)C(=O)C(C(N)=O)=C(O)[C@@]3(O)C(=O)C1=C2O | -0.388%
OCCC(F)(F)C(F)(F)C(F)(F)C(F)(F)C(F)(F)C(F)(F)F | 4.69%
CCCCc1ccc(Cl)cc1 | 1.41%
CC(=O)SC[C@@H](C)C(=O)N1CCC[C@H]1C(=O)N[C@@H](Cc1ccccc1)C(=O)O | 3.85%
CC1(C)CC(N)CC(C)(C)N1 | -3.47%

Test system: not listed separately
Test: qHTS assay to identify small molecule antagonists of the peroxisome proliferator-activated receptor delta (PPARd) signaling pathway - cell viability counter screen (AID 743213; active = well fitted cell-killing curve with a large enough effect in the repeat runs; note: nearly all actives have a fitted effect of over 50% in size)
Details: PPARd-bla HEK293H viability, CellTiter-Glo luminescence, 17 h; series mostly up to 62 µM; viability change, negative = cytotoxic: at the top concentration
Summary of the method: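 Luminescence from CellTiter-Glo, added after the bla read and incubated 30 min at room temperature, gives viability of HEK293H PPARd-bla cells exposed to compounds for 17 h at 37 C with 300 nM L165041.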

Structure (SMILES) | viability change, negative = cytotoxic
CCCCCCCCCCCBr | 3.41%
O=C(O)P(=O)(O)O | 1.9%
CCCCCCCCCCCCCCCC/C=C/C1CC(=O)OC1=O (stereo unspecified) | 1.06%
COC(=O)c1cc(Cl)c(NC(C)=O)cc1OC | 0.453%
CCN(CC)CC(=O)Oc1ccc(NC(C)=O)cc1 | 1.15%
O=P(O)(O)C(O)(Cc1cccnc1)P(=O)(O)O | 13.6%
COC(=O)N/N=C/c1c[n+]([O-])c2ccccc2[n+]1[O-] | -0.124%
CC(=O)SCC(CC(=O)c1ccc(C)cc1)C(=O)O (stereo unspecified) | -7.66%
C/C(=N\O)c1ccc(OCC(=O)N2CCCCC2)cc1 | 0.166%
C=C(C)C(=O)OCCOC1CC2CC1C1C=CCC21 (stereo unspecified) | 17.5% [at 80.4 µM]
O=C(CCBr)N1CCN(C(=O)CCBr)CC1 | -3.77%
CCCCCCCCC1CO1 (stereo unspecified) | 23.3% [at 80.4 µM]
O=C(O)CCC(=O)Nc1ccc(S(=O)(=O)Nc2nccs2)cc1 | -7.63%
C/C=C(\C)C=O | -3.15% [at 80.4 µM]
CCOCCOCCOC(C)=O | -9.84% [at 80.4 µM]
CN1CCN(C(=O)C2CCCCC2)CC1 | 4.56%
CCN(CC)CC | 4.47% [at 80.4 µM]
CCN1CCN(C(=O)N[C@@H](C(=O)N[C@@H]2C(=O)N3[C@@H]2SC(C)(C)[C@H]3C(=O)O)c2ccccc2)C(=O)C1=O | 12.8%
CCCCC(O)/C=C(C)/C=C/C=C/C(=O)N1CCCC1=O (stereo unspecified) | -9.86%

Structure (SMILES) | viability change, negative = cytotoxic
CCCCCCCCCCCCCCCC(=O)OC | 5.27% [at 28.9 µM]
COC(=O)c1ccc(C(=O)O)cc1 | 0.619%
Cc1cc(C)c(C)c(C)c1 | -0.0693%
CC1(C)C(=O)C(C)(C)C1=O | -1.55%
CC(C)(C)OC(=O)c1ccccc1C(=O)O | -6.24%
CC(=O)c1ccc(O)c(C(N)=O)c1 | 16.5%
Cc1ccccc1C#N | -3.08%
O=C(O)Cc1c(Cl)ccc(Cl)c1Cl | -4.25%
C[C@H]1COc2c(C3(N)CC3)c(F)cc3c(=O)c(C(=O)O)cn1c23 | 12.3%
Cc1ccccc1OCC(=O)O | -0.641%
C[C@@H]1CC[C@@]2(OC1)O[C@H]1C[C@H]3[C@@H]4CC[C@H]5C[C@@H](O)CC[C@]5(C)[C@H]4CC(=O)[C@]3(C)[C@H]1[C@@H]2C | 11.9% [at 6.26 µM]
O=C(O)/C=C(\CC(=O)O)C(=O)O | 19.4%
CC(C)C(=O)Nc1cccc(C2CN3CCSC3=N2)c1 (stereo unspecified) | 0.525%
COC(=O)c1ccc(NC(C)=O)cc1OC | -3.86%
CN(C)c1cc(NC(=O)CNC(C)(C)C)c(O)c2c1C[C@H]1C[C@H]3[C@H](N(C)C)C(=O)C(C(N)=O)=C(O)[C@@]3(O)C(=O)C1=C2O | -2.78%
OCCC(F)(F)C(F)(F)C(F)(F)C(F)(F)C(F)(F)C(F)(F)F | 6.96%
CCCCc1ccc(Cl)cc1 | 1.11%
CC(=O)SC[C@@H](C)C(=O)N1CCC[C@H]1C(=O)N[C@@H](Cc1ccccc1)C(=O)O | -0.594%
CC1(C)CC(N)CC(C)(C)N1 | 21.5%
